Structures can show the parent of a compound that is named as a salt. In all, about 1,300 compounds went through this assay and about 40 (3%) showed activity. The sample as a whole holds a higher share of actives than the screen did.
Test system: Plasmodium falciparum NF54/iGP1_RE9H ulg8 stage V gametocytes
Assay: gametocyte viability (luciferase signal relative to DMSO control) (% of DMSO control); higher = less gametocytocidal activity, active = 50 or less
Details: exposure time: 72 h
Summary of the method: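 In 96-well plates holding nanolitre spots of compound (10 mM DMSO stocks), NF54/iGP1_RE9Hulg8 stage V gametocytes from day 12 were added at ~2.5% gametocytemia and 3% hematocrit in medium with 0.5% Albumax II, giving single wells at 10 µM or 1 µM. Incubation lasted 72 h at 37 °C. Each 90 µl sample then received 10 µl D-luciferin (30 mg/ml) before luminescence reading on an IVIS Lumina II, and viability was normalized to the mean of DMSO vehicle wells on the same plate.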

In the case of `CN1C[C@H](C(=O)N[C@]2(C)O[C@@]3(O)[C@@H]4CCCN4C(=O)[C@H](Cc4ccccc4)N3C2=O)C[C@@H]2c3cccc4[nH]cc(c34)C[C@H]21` [Dihydroergotamine tartrate], the gametocyte viability (concentration: 1 µM) was 66.8 (inactive) and the gametocyte viability (concentration: 10 µM) was 42.4 (active).

In the case of `C[N+]1([O-])[C@@H]2C[C@@H](OC(=O)[C@H](CO)c3ccccc3)C[C@H]1[C@@H]1O[C@@H]12` (stereo not given in full) [Scopolamin-N-oxide hydrobromide], the gametocyte viability (concentration: 1 µM) was 91.5 (inactive) and the gametocyte viability (concentration: 10 µM) was 94.5 (inactive).

For `CN1CCC2(C)c3cc(O)ccc3N(C)C12` (single isomer, unassigned; (-)) [(-)-Eseroline fumarate salt], the gametocyte viability (concentration: 1 µM) was 74.2 (inactive) and the gametocyte viability (concentration: 10 µM) was 44.8 (active).

`C#C[C@]1(O)CC[C@H]2[C@@H]3CCC4=CC(=O)CCC4=C3C=C[C@@]21CC` [Gestrinone] was tested, and the gametocyte viability (concentration: 1 µM) was 86.6 (inactive) and the gametocyte viability (concentration: 10 µM) was 74.2 (inactive).

For `C(#CCN1CCCC1)CN1CCCC1` [Tremorine dihydrochloride], the gametocyte viability (concentration: 1 µM) was 91.5 (inactive) and the gametocyte viability (concentration: 10 µM) was 94.7 (inactive).

`C[C@]12CCC(=O)C=C1C=C[C@@H]1[C@@H]2CC[C@@]2(C)[C@H]1CC[C@@]2(O)CCC(=O)O` [Canrenoic acid potassium salt] was tested, and the gametocyte viability (concentration: 1 µM) was 83.5 (inactive) and the gametocyte viability (concentration: 10 µM) was 82.3 (inactive).

For `CCCCCC[C@H]1C(=O)O[C@H](C)[C@H](NC(=O)c2cccc(NC=O)c2O)C(=O)O[C@@H](C)[C@@H]1OC(=O)CC(C)C` [Antimycin A], the gametocyte viability (concentration: 1 µM) was 86.4 (inactive) and the gametocyte viability (concentration: 10 µM) was 94.3 (inactive).

`Fc1ccc(C(OCCN2CCN(CCCc3ccccc3)CC2)c2ccc(F)cc2)cc1` was tested, and the gametocyte viability (concentration: 1 µM) was 81.5 (inactive) and the gametocyte viability (concentration: 10 µM) was 86 (inactive).

For `CN1[C@@H]2CC[C@H]1C[C@@H](OC(=O)[C@H](CO)c1ccccc1)C2` [Hyoscyamine (L)], the gametocyte viability (concentration: 1 µM) was 86.7 (inactive) and the gametocyte viability (concentration: 10 µM) was 91.7 (inactive).

With `CCCN1C[C@H](CSC)C[C@@H]2c3cccc4[nH]cc(c34)C[C@H]21` [Pergolide mesylate] the gametocyte viability (concentration: 1 µM) was 78.2 (inactive) and the gametocyte viability (concentration: 10 µM) was 82.3 (inactive).

In the case of `CNC(=O)Oc1ccc2c(c1)[C@]1(C)CCN(C)[C@@H]1N2C` [Eserine sulfate, physostigmine sulfate], the gametocyte viability (concentration: 1 µM) was 83.4 (inactive) and the gametocyte viability (concentration: 10 µM) was 79 (inactive).

With `CC(C)C[C@H]1C(=O)N2CCC[C@H]2[C@]2(O)O[C@](NC(=O)[C@@H]3C=C4c5cccc6[nH]c(Br)c(c56)C[C@H]4N(C)C3)(C(C)C)C(=O)N12` [Bromocryptine mesylate] the gametocyte viability (concentration: 1 µM) was 84.2 (inactive) and the gametocyte viability (concentration: 10 µM) was 66.9 (inactive).

With `C[C@@H]1O[C@@H](O[C@@H]2C=C3CC[C@@H]4[C@H](CC[C@]5(C)[C@@H](c6ccc(=O)oc6)CC[C@]45O)[C@@]3(C)CC2)[C@H](O)[C@H](O)[C@H]1O` [Proscillaridin A] the gametocyte viability (concentration: 1 µM) was 81.2 (inactive) and the gametocyte viability (concentration: 10 µM) was 76.2 (inactive).

In the case of `CN(C)[C@@H]1C(=O)C(C(N)=O)=C(O)[C@@]2(O)C(=O)C3=C(O)c4c(O)ccc(Cl)c4[C@@](C)(O)[C@H]3C[C@@H]12` [Chlortetracycline hydrochloride], the gametocyte viability (concentration: 1 µM) was 88.2 (inactive) and the gametocyte viability (concentration: 10 µM) was 88.7 (inactive).

For `COc1ccc(CCN2CCC(Nc3nc4ccccc4n3Cc3ccc(F)cc3)CC2)cc1` [Astemizole], the gametocyte viability (concentration: 1 µM) was 92.7 (inactive) and the gametocyte viability (concentration: 10 µM) was 36.4 (active).

For `CCNCC(O)c1cccc(O)c1` (stereo not given) [Etilefrine hydrochloride], the gametocyte viability (concentration: 1 µM) was 87.9 (inactive) and the gametocyte viability (concentration: 10 µM) was 90.2 (inactive).

In the case of `CCC1(c2cccc(O)c2)CCCCN(C)C1` (stereo not given) [Meptazinol hydrochloride], the gametocyte viability (concentration: 1 µM) was 83 (inactive) and the gametocyte viability (concentration: 10 µM) was 81.4 (inactive).

`C[C@]12CC[C@H](O)C[C@H]1CC[C@@H]1[C@@H]2C[C@@H](O)[C@]2(C)[C@@H](C3=CC(=O)OC3)CC[C@]12O` [Digoxigenin] was tested, and the gametocyte viability (concentration: 1 µM) was 74.9 (inactive) and the gametocyte viability (concentration: 10 µM) was 72.3 (inactive).

For `O[C@@H]1CCCC[C@H]1N1CCC(c2ccccc2)CC1` [L(-)-vesamicol hydrochloride], the gametocyte viability (concentration: 1 µM) was 91.8 (inactive) and the gametocyte viability (concentration: 10 µM) was 84.9 (inactive).

In the case of `CC[C@@H](C(N)=O)N1CCCC1=O` [Levetiracetam], the gametocyte viability (concentration: 1 µM) was 83.8 (inactive) and the gametocyte viability (concentration: 10 µM) was 85.3 (inactive).

For `CCN[C@@H](C)Cc1cccc(C(F)(F)F)c1` [Dexfenfluramine hydrochloride], the gametocyte viability (concentration: 1 µM) was 95.2 (inactive) and the gametocyte viability (concentration: 10 µM) was 90.6 (inactive).

For `CC[C@@]1([C@@H]2O[C@@H]([C@H]3O[C@@](O)(CO)[C@H](C)C[C@@H]3C)C[C@@H]2C)CC[C@H]([C@]2(C)CC[C@]3(C[C@H](O)[C@@H](C)[C@@H]([C@@H](C)[C@@H](OC)[C@H](C)C(=O)O)O3)O2)O1` [Monensin sodium salt], the gametocyte viability (concentration: 1 µM) was 28.8 (active) and the gametocyte viability (concentration: 10 µM) was 0.676 (active).

`C=CC[C@]1(O)CC[C@H]2[C@@H]3CCC4=CC(=O)CCC4=C3C=C[C@@]21C` [Altrenogest] was tested, and the gametocyte viability (concentration: 1 µM) was 56.8 (inactive) and the gametocyte viability (concentration: 10 µM) was 33.1 (active).

For `CN1[C@@H]2CC[C@H]1C[C@@H](OC1c3ccccc3CCc3ccccc31)C2` [Deptropine citrate], the gametocyte viability (concentration: 1 µM) was 99.2 (inactive) and the gametocyte viability (concentration: 10 µM) was 86.5 (inactive).

In the case of `C[C@]12COC(=O)C[C@@H]1CC[C@@H]1[C@@H]2CC[C@@]2(C)[C@H]1CC[C@]2(C)O` [Oxandrolone], the gametocyte viability (concentration: 1 µM) was 81.4 (inactive) and the gametocyte viability (concentration: 10 µM) was 78.9 (inactive).

— the supplement of paper PMC12297408
